Screening data as filed in PubChem BioAssay.
The list is not random: actives were taken first. Their share in the collection is about 4.1%.
Peg3 prom inh = reduces Peg3 promoter-driven luciferase expression in HeLa; HeLa PEG-Prom luciferase reporter, luminescence, overnight; 360,000 tested, 1.7% active; inhibition, % at 20 µM;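 active = inhibition of at least 50% at 20 µM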
Shn3 3UTR inh = inhibitors of Schnurri-3 3'UTR reporter in osteoblasts. inhibition, % at 12.5 µM. Clone20 osteoblast Shn3 3'UTR firefly luciferase, 24 h. 360,000 tested, 0.52% active;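 active = mean inhibition of at least 75% with every replicate also reaching 75%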;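 note: 0% = median of neutral control wells and 100% = pilot-screen positive control compound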
EBV LMP1 NFkB = Epstein-Barr LMP1 NF-kappaB reporter inhibition. LMP1-induced NF-kappaB luciferase reporter cells, luminescence. inhibition, % at 12.5 µM. 350,000 tested, 0.69% active. AID 504558; in the data active = inhibition above about 41%;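 note: 0% = neutral control wells and 100% = reference inhibitor control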
TWEAK Fn14 block = blocks TWEAK-Fn14 interaction in a reporter cell assay | TWEAK-stimulated Fn14 reporter cells, luciferase luminescence, 8 h | inhibition, % at 10 µM | 360,000 tested, 2% active | AID 1159606; in the data active = inhibition above about 50%
MITF TRPM1 inh = reduces MITF-dependent TRPM1 promoter luciferase signal. inhibition, % at 12.5 µM. AID 488899. SK-MEL-5 TRPM1 promoter luciferase, 24 h. 330,000 tested, 0.83% active;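 active = mean inhibition across replicates of 60% or more, whatever share of single replicates reaches that level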
TROY signal inh = blocks TROY-dependent signaling in reporter cells | Q293 LMP1-TROYcd NF-kB luciferase reporter, 4 h | inhibition, % at 10 µM | 360,000 tested, 0.98% active;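 active = compounds whose plate-normalised and pattern-corrected inhibition of the luciferase reporter signal at the single screening dose is 50% or more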
* marks the source's active call; other numbers are inactive results; . = no result given.

SMILES	Peg3 prom inh	Shn3 3UTR inh	EBV LMP1 NFkB	TWEAK Fn14 block	MITF TRPM1 inh	TROY signal inh
CCSc1ccccc1C(=O)n1nnc2ccccc21	70*	73	-1	72*	69*	43
COc1ccc(-c2cc(CNC(=O)CN(C)Cc3ccccc3)on2)cc1	11	4	-45	5	-9	6
COc1ccccc1C(=O)OCC(=O)NC12CC3CC(CC(C3)C1)C2	0	-8	-21	-4	-37	-40
O=C(NC1CCCC1)C1CCC(CNS(=O)(=O)c2cccs2)CC1 (stereo unspecified)	6	25	3	-5	-14	5
O=C(c1ccco1)N1CCN(c2nnc(-c3ccccc3)c3ccccc23)CC1	17	23	4	1	5	2
O=C(CCC(=O)OCc1ccc([N+](=O)[O-])cc1)Nc1ccccc1Cl	12	5	-3	-8	-4	3
C=CCOc1c(Br)cc(CNn2nnnc2N)cc1OC	12	14	-6	3	14	19
O=C(Nc1ccccn1)c1sc2cccc(F)c2c1Cl	-142	3	-6	63*	10	13
C=COCCCNc1ncnc2sc(-c3ccccc3)cc12	13	52	16	87*	6	-2
COc1ccccc1NC(=O)Cc1csc(N)n1	11	-2	-3	-1	0	-8
CCCCc1nc(N2CCN(C(=O)c3ccco3)CC2)c(C#N)c2c1CCCC2	32	4	6	-7	20	68*
CC(C)(C)c1cc(/C=N/O)cc(C(C)(C)C)c1O	8	1	10	54*	-4	37
CN(C)CCNC(=O)C1(C)Cc2c(-c3cccc(C(F)(F)F)c3)ccnc2O1 (stereo unspecified)	7	11	.	17	.	7
CC1=CC(=O)C=C(C)C1=NOC(=O)/C=C\c1ccccc1	12	-8	8	34	-5	2
CC1(C(=O)Nc2cccc3c2CCCC3)CCN1C(=O)C1(c2ccc(Cl)cc2)CC1 (stereo unspecified)	19	14	.	11	.	3
COc1cccc(CNC(=O)C2(C)CCCCN2C)c1 (stereo unspecified)	-2	27	.	-3	.	5
COc1cc(C=C2CCCC(=Cc3ccc(OCC4CO4)c(OC)c3)C2=O)ccc1OCC1CO1 (stereo unspecified)	93*	54	49*	73*	.	-4
COc1ccc(C(C(=O)NC2CCCC2)N(C(=O)c2snc(-c3ccc(F)cc3)c2N)c2ccccc2)cc1 (stereo unspecified)	39	5	-30	-80	18	-15
N#C/C(=C\c1ccc([N+](=O)[O-])cc1)c1ccccn1	-245	-2	-21	-30	-46	-76
O=C1c2ccccc2-c2nnc(-c3ccccc3)cc21	-32	9	4	72*	0	-21
COCCNC(=O)C(=O)c1c(-c2ccccc2)[nH]c2ccccc12	-52	-42	-14	11	13	-12
CN(C)C(=O)c1ccc(-n2nc(C(F)(F)F)c3c2CCCC3)cc1	5	22	-1	59*	-8	.
Nc1c(C(=O)NCc2ccco2)c2nc3ccccc3nc2n1CCc1ccccc1	16	16	2	72*	17	66*
Nc1nc(=S)[nH]c2c1C1(CCCCC1)Cc1ccccc1-2	-11	90*	-13	28	10	14
COCCn1c(=O)[nH]c2cc(C(=O)Nc3cc(C)cc(C)c3)ccc2c1=O	20	17	11	30	2	5
N#C/C(=C\c1ccc(O)c(O)c1)C(=O)c1ccc(O)c(O)c1	2	21	2	63*	-5	16
CC(C)=C1C2CCC1C(C(=O)Nc1sc(C)c(-c3ccc(C(C)C)cc3)c1C(N)=O)C2C(=O)O (stereo unspecified)	28	25	9	36	-4	51*
